# Measured values reported in PubChem BioAssay (NCATS).
# Records with an inconclusive call do not appear. Where a call stands in place of a potency, no number is given. Active and inactive are the calls of the source. Unless noted, calls follow the shape of the dose curve; as a rule, active = well fitted curve in the direction sought with a large enough effect; inconclusive = small, poorly fitted or top-dose-only effect, or another doubt; inactive = no such curve, though single readings can be large; an effect the other way counts as inactive or inconclusive.
# Tests used:
# [1] = biological target: Calcium and integrin-binding protein 1 (Homo sapiens) (UniProt Q99828); test: Primary qHTS for Identification of Calcium Integrin Binding Protein 1 (CIB1) Competitor (AID 1508620); conditions: CIB1-GST / FITC-alphaIIb peptide fluorescence polarization; series mostly up to 57.7 µM;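 also: GST tagged CIB1 binding a fluorescein labelled alphaIIb integrin peptide tracer; top concentration of the series differs between compounds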
# Chain of Calcium and integrin-binding protein 1 (Homo sapiens) (Q99828 whole entry, looked up): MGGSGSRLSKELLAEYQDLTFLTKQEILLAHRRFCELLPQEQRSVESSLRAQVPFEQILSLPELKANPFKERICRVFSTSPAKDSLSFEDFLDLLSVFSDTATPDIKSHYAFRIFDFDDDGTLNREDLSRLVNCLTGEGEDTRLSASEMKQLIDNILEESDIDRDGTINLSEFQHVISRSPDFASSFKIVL
# Procedure, shortened: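 Fluorescence polarization competition: GST-tagged CIB1 (1 uM final) preincubated with compound 15 min at room temperature, then FITC-labelled alphaIIb peptide (100 nM final) added. After 15 min at room temperature, polarization read at Ex 480/Em 540.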
# [2] = biological target: Calcium and integrin-binding protein 1 (Homo sapiens) (UniProt Q99828); test: Confirmatory qHTS for Identification of Calcium Integrin Binding Protein 1 (CIB1) Competitor (AID 1508617); conditions: CIB1 binding competition assay, biochemical qHTS; also: potency is read from the fitted curve at half-maximal effect; nearly all actives have a fitted effect of over 65% in size
# Procedure, shortened: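 FP competition: CIB1-GST (1 uM final) in 5 mM HEPES pH 7.4, 125 mM NaCl, 5 mM CaCl2, 0.01% Tween20 preincubated 15 min RT with compounds (up to 114 uM), then FITC-alphaIIb peptide (100 nM), 15 min RT; Ex 480/Em 540.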
# [3] = Primary qHTS for inhibitors of nuclear receptor binding SET domain protein 2 (NSD2) in an isogenic RCH-ACV NSD2 p.E1099K mutant (9B) (AID 1645876); conditions: RCH-ACV NSD2 E1099K (9B) viability, CellTiter-Glo, 72 h; series mostly up to 44.9 µM; also: nearly all actives have a fitted effect of over 70% in size
# [4] = Primary qHTS for inhibitors of nuclear receptor binding SET domain protein 2 (NSD2) in an RCH-ACV wild type WT cells (2C) (AID 1645877); conditions: RCH-ACV (leukaemia line) NSD2 WT (2C) viability, CellTiter-Glo, 72 h; series mostly up to 44.9 µM; also: nearly all actives have a fitted effect of over 70% in size; also: potency is read from the fitted curve at half-maximal effect
# [5] = biological target: Catechol O-methyltransferase (Homo sapiens) (UniProt P21964); test: Confirmatory Screen for Target Class Profiling of Small Molecule Inhibitors of Methyltransferases (AID 1745852); conditions: MTase-Glo luminescence, SAH detection, recombinant enzyme; measured here: COMT max response; stronger effect = lower value
# Chain of Catechol O-methyltransferase (Homo sapiens) (P21964 whole entry, looked up): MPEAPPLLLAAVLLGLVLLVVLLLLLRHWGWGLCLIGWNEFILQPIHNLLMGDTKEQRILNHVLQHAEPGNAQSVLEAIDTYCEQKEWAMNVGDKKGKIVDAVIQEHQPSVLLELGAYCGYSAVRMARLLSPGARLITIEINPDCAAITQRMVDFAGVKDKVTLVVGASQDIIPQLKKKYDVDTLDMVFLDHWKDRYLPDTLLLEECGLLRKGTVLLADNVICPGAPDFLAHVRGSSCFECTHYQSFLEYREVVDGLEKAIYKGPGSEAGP
# [6] = biological target: Guanidinoacetate N-methyltransferase (Homo sapiens) (UniProt Q14353); test: as above; conditions: MTase-Glo luminescence, SAH detection, recombinant enzyme; activity change, negative = inhibition: at 57.3 µM (top of the series) unless noted
# [7] = biological target: Nicotinamide N-methyltransferase (Homo sapiens) (UniProt P40261); test: as above; conditions: MTase-Glo luminescence, SAH detection, recombinant enzyme; measured here: NNMT max response; stronger effect = lower value
# Chain of Nicotinamide N-methyltransferase (Homo sapiens) (P40261 whole entry, looked up): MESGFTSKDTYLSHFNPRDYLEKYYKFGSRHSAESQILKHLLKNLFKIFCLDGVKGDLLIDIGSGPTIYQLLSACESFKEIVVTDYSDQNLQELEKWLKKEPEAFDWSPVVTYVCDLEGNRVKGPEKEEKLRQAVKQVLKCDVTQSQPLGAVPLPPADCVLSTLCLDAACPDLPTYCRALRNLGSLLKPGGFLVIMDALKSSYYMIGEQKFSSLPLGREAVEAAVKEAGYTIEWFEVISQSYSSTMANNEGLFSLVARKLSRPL
# [8] = biological target: Phenylethanolamine N-methyltransferase (Homo sapiens) (UniProt P11086); test: as above; conditions: MTase-Glo luminescence, SAH detection, recombinant enzyme; measured here: PNMT max response; stronger effect = lower value
# Chain of Phenylethanolamine N-methyltransferase (Homo sapiens) (P11086 whole entry, looked up): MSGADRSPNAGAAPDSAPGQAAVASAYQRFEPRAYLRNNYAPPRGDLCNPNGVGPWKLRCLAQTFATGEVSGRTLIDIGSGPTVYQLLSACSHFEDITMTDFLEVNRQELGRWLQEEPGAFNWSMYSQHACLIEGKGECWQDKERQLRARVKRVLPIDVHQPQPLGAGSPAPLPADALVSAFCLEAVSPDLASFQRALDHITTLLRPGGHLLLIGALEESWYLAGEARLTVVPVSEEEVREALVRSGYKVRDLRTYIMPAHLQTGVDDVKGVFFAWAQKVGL
# [9] = qHTS to identify inhibitors of the type 1 interferon - major histocompatibility complex class I in skeletal muscle: primary screen against the NCATS Mechanism Interrogation Plate v5.0 (MIPE) Libary (AID 1347411); conditions: iHSKM cells + IFN-b, HiBiT-tagged MHC-I luminescence, 24 h; series mostly up to 45.8 µM; also: nearly all actives have a fitted effect of over 65% in size
# Procedure, shortened: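 Immortalized human C25cl48 myoblasts with HiBit knocked into endogenous HLA-B*08:01 were stimulated with 4.0 ng/ml IFN-beta and exposed to compounds (11-point 1:3 titration, top 46 uM final) for 24 hrs at 37 C; HiBiT lytic luminescence measured.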
# [10] = biological target: Cytochrome P450 2C9 (Homo sapiens) (UniProt P11712); test: Cytochrome P450 family 2 subfamily C member 9 (CYP2C9) small molecule antagonists: luciferase biochemical (cell-free) qHTS assay (AID 1645842; active = well fitted curve in the direction sought with a large enough effect in the repeat runs; an effect the other way counts as inactive or inconclusive; also: nearly all actives have a fitted effect of over 55% in size; also: potency is read from the fitted curve at half-maximal effect); conditions: P450-Glo CYP2C9 enzyme assay, luciferin luminescence; series mostly up to 57.4 µM
# Chain of Cytochrome P450 2C9 (Homo sapiens) (P11712 whole entry, looked up): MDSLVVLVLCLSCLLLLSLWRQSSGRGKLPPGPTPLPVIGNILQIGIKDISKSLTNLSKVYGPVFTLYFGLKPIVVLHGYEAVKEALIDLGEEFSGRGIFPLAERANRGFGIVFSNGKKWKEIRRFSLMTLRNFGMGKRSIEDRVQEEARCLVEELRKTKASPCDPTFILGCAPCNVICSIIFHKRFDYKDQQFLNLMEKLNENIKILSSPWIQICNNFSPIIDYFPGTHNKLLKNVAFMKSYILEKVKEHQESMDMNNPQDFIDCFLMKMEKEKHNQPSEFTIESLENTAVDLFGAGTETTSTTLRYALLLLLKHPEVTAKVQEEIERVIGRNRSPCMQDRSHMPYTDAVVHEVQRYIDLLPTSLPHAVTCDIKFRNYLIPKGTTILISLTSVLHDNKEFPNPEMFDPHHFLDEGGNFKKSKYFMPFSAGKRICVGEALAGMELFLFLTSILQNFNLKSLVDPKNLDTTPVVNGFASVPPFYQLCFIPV
# Procedure, shortened: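 Luminescence, after 20 min with luciferin detection reagent, reflected CYP2C9 turnover during a 1 h NADPH-driven reaction at 37C. Enzyme-substrate mix contained 0.4% bovine serum albumin and was preincubated with compound 10 min at room temperature.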
# [11] = biological target: Cytochrome P450 2D6 (Homo sapiens) (UniProt P10635); test: Cytochrome P450 family 2 subfamily D member 6 (CYP2D6) small molecule antagonists: luciferase biochemical (cell-free) qHTS assay (AID 1645840; active = well fitted curve in the direction sought with a large enough effect in the repeat runs; an effect the other way counts as inactive or inconclusive; also: nearly all actives have a fitted effect of over 55% in size; also: potency is read from the fitted curve at half-maximal effect); conditions: P450-Glo CYP2D6 enzyme, luciferin luminescence, 1 h; series mostly up to 57.4 µM
# Chain of Cytochrome P450 2D6 (Homo sapiens) (P10635 whole entry, looked up): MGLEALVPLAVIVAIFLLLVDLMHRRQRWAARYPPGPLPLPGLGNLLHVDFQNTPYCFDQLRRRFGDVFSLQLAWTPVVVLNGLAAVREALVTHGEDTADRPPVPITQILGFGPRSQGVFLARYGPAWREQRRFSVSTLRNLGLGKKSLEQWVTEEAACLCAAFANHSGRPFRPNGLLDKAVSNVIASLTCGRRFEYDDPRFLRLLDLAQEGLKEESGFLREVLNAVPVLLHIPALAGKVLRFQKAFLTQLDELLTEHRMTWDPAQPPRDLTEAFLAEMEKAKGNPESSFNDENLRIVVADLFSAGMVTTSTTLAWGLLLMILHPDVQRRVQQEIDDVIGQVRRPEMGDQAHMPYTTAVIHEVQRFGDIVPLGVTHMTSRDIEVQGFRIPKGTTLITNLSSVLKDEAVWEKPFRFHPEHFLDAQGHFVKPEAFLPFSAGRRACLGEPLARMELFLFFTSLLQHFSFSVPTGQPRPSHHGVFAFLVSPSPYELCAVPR
# Procedure, shortened: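 P450-Glo luminescent screen: recombinant CYP2D6 enzyme–proluciferin substrate mix preincubated with compound 10 min at room temperature, then NADPH regeneration added for 1 h at room temperature. Detection reagent added for 20 min; luciferin light read as relative luminescence units.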
smiles,measurement,setting,value
CC[C@@H]1C(=O)O[C@]23C=C[C@@H]4C(C(=O)OC)=CO[C@H](O[C@@H]12)[C@@H]43,Potency,[1],inactive
COc1ccc(CC(NC(C)=O)C(=O)O)cc1 (configuration not stated),Potency,[2],50.1 µM (active)
same,Potency,[3],inactive
same,Potency,[4],inactive
same,activity,[5],-71.7%
same,"activity change, negative = inhibition",[6],0%
same,activity,[7],1.04%
same,activity,[8],-0.971%
CC(=O)OC1CC2C(C)(C)C(=O)C=CC2(C)C2CC(=O)C3=C(CCC3C3=CC(O)OC3=O)C12C (configuration not stated),Potency,[1],inactive
O=C(/C=C/C=C/c1ccc2c(c1)OCO2)N1CCCCC1,outcome,[9],inactive
same,Potency,[1],inactive
same,Potency,[10],10.7 µM (active)
CCC(CC)CC1(C(=O)Nc2ccccc2SC(=O)C(C)C)CCCCC1,outcome,[9],inactive
same,Potency,[1],inactive
same,Potency,[11],inactive
same,Potency,[10],1.9 µM (active)
same,Potency,[3],inactive
same,Potency,[4],inactive
C=C1C[C@@]2(O)O[C@@]3(C[C@H]2C(C)C)[C@@H](C)CC[C@@H]13,outcome,[9],inactive
same,Potency,[1],inactive
same,Potency,[3],inactive
same,Potency,[4],inactive
Cc1cccc(-c2nn3c(c2-c2ccnc4ccc(C(N)=O)cc24)CCC3)n1,outcome,[9],inactive
same,Potency,[1],inactive
same,Potency,[11],inactive
same,Potency,[3],inactive
same,Potency,[4],inactive
CC(NC(=O)[C@H](Cc1ccccc1)NC(=O)OCc1ccccc1)C(=O)CF (some centres not stated),Potency,[1],inactive
CCc1cccc2c3c([nH]c12)[C@@](CC)(CC(=O)O)OCC3,outcome,[9],inactive
same,Potency,[1],inactive
same,Potency,[3],inactive
same,Potency,[4],inactive
O=C(O)CC1CCC(c2ccc(-c3ccc(Nc4ccc(C(F)(F)F)nc4)cn3)cc2)CC1 (configuration not stated),outcome,[9],inactive
same,Potency,[1],inactive
same,Potency,[10],inactive
same,Potency,[3],inactive
same,Potency,[4],inactive
same,activity,[5],-2.38%
same,"activity change, negative = inhibition",[6],0.046%
same,activity,[7],-13.8%
same,activity,[8],-3.22%
COCCCc1sc(-c2ccccc2)nc1C(=O)Nc1ccccc1-c1nc2cc(CN3CCCC3)cnc2s1,outcome,[9],inactive
same,Potency,[1],inactive
C[C@@H]1O[C@@H](O[C@@H]2\C=C/C=C\C=C/C=C\C[C@H](C)OC(=O)/C=C\[C@H]3O[C@@H]3C[C@H](O)C[C@]3(O)C[C@@H](O)[C@@H](C(=O)O)[C@H](C2)O3)[C@H](O)[C@H](N)[C@@H]1O,outcome,[9],inactive
same,Potency,[1],inactive
same,Potency,[3],inactive
same,Potency,[4],inactive
C=C1C(=O)OC2CC(COC(=O)C(C)C)=C(C(C)CCCOC(C)=O)[C@@H](OC(C)=O)C12 (some centres not stated),Potency,[1],inactive
Cc1nc(-c2cccnc2)sc1C(=O)Nc1ccccc1-c1cn2c(CN3CCOCC3)csc2n1,outcome,[9],inactive
same,Potency,[1],inactive
same,Potency,[3],inactive
same,Potency,[4],inactive
Cc1ncc(Cl)cc1NCc1ccc(C(=O)NC(CC2CCCC2)C(=O)NC2CC2)s1 (configuration not stated),outcome,[9],inactive
same,Potency,[1],inactive
same,Potency,[4],14.8 µM (active)
COc1cccc(OC)c1-c1cc(C(=O)N[C@@H](CC(C)C)C(=O)O)nn1-c1ccnc2cc(Cl)ccc12,Potency,[1],inactive
same,Potency,[11],23.9 µM (active)
same,Potency,[10],16.9 µM (active)
COc1cccc(CN(C(=O)CC(C)(C)C)C2CC(C(=O)N3CCNCC3)N(Cc3ccc4c(c3)OCO4)C2)c1 (configuration not stated),Potency,[1],inactive
same,Potency,[11],26.8 µM (active)
CC[C@@H](C)[C@H](N)C(=O)N1Cc2ccccc2C1,Potency,[1],inactive
same,Potency,[11],13.5 µM (active)
same,Potency,[10],inactive
same,Potency,[3],inactive
Cc1onc(-c2c(Cl)cccc2Cl)c1CC(=O)NCc1ccc(OCC(F)(F)F)nc1,Potency,[1],inactive
same,Potency,[11],19 µM (active)
same,Potency,[10],2.39 µM (active)
COc1ccccc1N1CCN(CCCCNC(=O)c2ccc(-c3cscn3)cc2)CC1,Potency,[1],inactive
same,Potency,[11],6.01 µM (active)
COc1cc(Cc2cnc(N)nc2N)c(C(C)C)cc1OC,Potency,[1],inactive
same,Potency,[11],inactive
same,Potency,[10],inactive
CC(=O)NCC1CN(c2ccc(-c3ccc(CNCc4cn[nH]n4)cc3)c(F)c2)C(=O)O1 (configuration not stated),Potency,[1],inactive
same,Potency,[11],inactive
same,Potency,[10],15.1 µM (active)
Cc1cc(-c2nncc3c(C(C)(C)C)c(OCc4ncnn4C)nn23)no1,Potency,[1],inactive
same,Potency,[11],inactive
same,Potency,[10],3.01 µM (active)
same,Potency,[3],inactive
same,Potency,[4],inactive
Oc1ccccc1-c1cc(-c2ccccc2F)[nH]n1,Potency,[1],inactive
same,Potency,[11],inactive
same,Potency,[10],13.5 µM (active)
COc1cccc(Cn2ncc3c4sc(S(C)=O)cc4n(C)c3c2=O)c1 (configuration not stated),Potency,[1],inactive
same,Potency,[11],10.7 µM (active)
same,Potency,[10],12 µM (active)
CC(C)[C@@](O)(c1ccc2cc(OC(F)F)c(OC(F)F)cc2c1)c1cn[nH]n1,Potency,[1],inactive
same,Potency,[11],1.69 µM (active)
same,Potency,[10],1.07 µM (active)
NC1=NC2(c3cc(NC(=O)c4ccc(F)cn4)ccc3F)COCC2CS1 (configuration not stated),Potency,[1],inactive
same,Potency,[11],4.77 µM (active)
same,Potency,[10],9.52 µM (active)
same,Potency,[3],inactive
same,Potency,[4],inactive
O=C(Cn1c2ccccc2c2nc3n(c(=O)c21)CCS3)N1CCCC1,Potency,[1],inactive
same,Potency,[11],inactive
same,Potency,[10],inactive
same,Potency,[3],inactive
same,Potency,[4],inactive
CCNC(=O)OC1CCN(c2nncc3cc(OC)c(OC)cc23)CC1,Potency,[1],inactive
same,Potency,[11],16.9 µM (active)
same,Potency,[10],15.1 µM (active)
